Measured values reported in PubChem BioAssay (EPA / NIEHS).
Results filed as inconclusive are left out. The source made the active and inactive calls. How the source made its calls: active means hit-call score of the fitted dose curve at least 0.9, where 1 is the maximum; inconclusive means response in the unintended direction; inactive means score below 0.9.

Tests used:
[1] = ACEA_AR_agonist_AUC_viability: ACEA Biosciences xCELLigence Real-Time Cell Analysis on Androgen Receptor Agonism for Viability (AID 2283775);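 on AC50: viability read 80 hours after compound addition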
Summary of the method: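 Viability endpoint from xCELLigence impedance in 22Rv1 prostate cells at 80 h. Eight-point series, 100 uM maximum final.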

[2] = ACEA_AR_antagonist_AUC_viability: ACEA Biosciences xCELLigence Real-Time Cell Analysis on Androgen Receptor Antagonism for Viability (AID 2283776);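 further: 22Rv1 human prostate cancer cells growing on impedance electrode plates; area under impedance growth curve at 80 h after dosing as viability; hits lower the growth signal relative to DMSO meaning cytotoxicity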
Summary of the method: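 22Rv1 prostate cells, continuous dosing up to 100 uM final (0.5% DMSO max), duplicate plates. Growth measured by impedance; AUC at 80 h, loss of signal vs DMSO.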

[3] = ACEA_ER_AUC_viability: ACEA Biosciences xCELLigence Real-Time Cell Analysis on Estrogen Receptor Agonism for Viability (AID 2283782);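 further: hit means loss of impedance signal meaning reduced cell growth or viability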
Summary of the method: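 Continuous-exposure impedance cell analysis uses T-47D cells in charcoal-stripped serum, eight 1:4 dilutions topping at 100 uM final, biological duplicate. Area under the growth curve at 80 h is fitted against DMSO baseline.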

[4] = STM_H9_NormalizedViability: Cytotoxicity Assessment at 120 hours in the Stemina devTOX quickPredict H9 human embryonic stem cell (hESC)-based Assay (AID 2283784)
Summary of the method: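 Here, H9 cells received test compound with daily medium renewal. Each plate included methotrexate references (1uM, 5 nM), 0.1% DMSO and media blanks; CellTiter-Fluor RFU was normalized to DMSO.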

AR (gene 367) [5] = biological target: AR (gene 367) (UniProt P10275); assay: ACEA_AR_antagonist_80hr: ACEA Biosciences xCELLigence Real-Time Cell Analysis on Androgen Receptor Antagonism for Proliferation (AID 2283787);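 further: 22Rv1 human prostate cancer cells with growth followed by electrical impedance; hits lower the impedance growth signal relative to DMSO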
Summary of the method: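 Using 22Rv1 cells held in assay medium, we dosed compounds (100 uM maximum final, 1:4 serial, eight points, 0.5% DMSO at top) and recorded cell-electrode impedance; the 80 hr timepoint was analyzed against DMSO.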

AR (gene 367) [6] = biological target: AR (gene 367) (UniProt P10275); assay: ACEA_AR_agonist_80hr: ACEA Biosciences xCELLigence Real-Time Cell Analysis on Androgen Receptor Agonism for Proliferation (AID 2283783);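 further: hits increase impedance growth signal above DMSO baseline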
Summary of the method: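 Real-time cell-growth kinetics were recorded by electrode impedance in 22Rv1 cells exposed to test chemicals up to 100 uM final; the 80 h timepoint served as the readout, fitted upward relative to DMSO controls, in biological duplicate.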

AR (gene 367), sequence (P10275 whole entry, looked up): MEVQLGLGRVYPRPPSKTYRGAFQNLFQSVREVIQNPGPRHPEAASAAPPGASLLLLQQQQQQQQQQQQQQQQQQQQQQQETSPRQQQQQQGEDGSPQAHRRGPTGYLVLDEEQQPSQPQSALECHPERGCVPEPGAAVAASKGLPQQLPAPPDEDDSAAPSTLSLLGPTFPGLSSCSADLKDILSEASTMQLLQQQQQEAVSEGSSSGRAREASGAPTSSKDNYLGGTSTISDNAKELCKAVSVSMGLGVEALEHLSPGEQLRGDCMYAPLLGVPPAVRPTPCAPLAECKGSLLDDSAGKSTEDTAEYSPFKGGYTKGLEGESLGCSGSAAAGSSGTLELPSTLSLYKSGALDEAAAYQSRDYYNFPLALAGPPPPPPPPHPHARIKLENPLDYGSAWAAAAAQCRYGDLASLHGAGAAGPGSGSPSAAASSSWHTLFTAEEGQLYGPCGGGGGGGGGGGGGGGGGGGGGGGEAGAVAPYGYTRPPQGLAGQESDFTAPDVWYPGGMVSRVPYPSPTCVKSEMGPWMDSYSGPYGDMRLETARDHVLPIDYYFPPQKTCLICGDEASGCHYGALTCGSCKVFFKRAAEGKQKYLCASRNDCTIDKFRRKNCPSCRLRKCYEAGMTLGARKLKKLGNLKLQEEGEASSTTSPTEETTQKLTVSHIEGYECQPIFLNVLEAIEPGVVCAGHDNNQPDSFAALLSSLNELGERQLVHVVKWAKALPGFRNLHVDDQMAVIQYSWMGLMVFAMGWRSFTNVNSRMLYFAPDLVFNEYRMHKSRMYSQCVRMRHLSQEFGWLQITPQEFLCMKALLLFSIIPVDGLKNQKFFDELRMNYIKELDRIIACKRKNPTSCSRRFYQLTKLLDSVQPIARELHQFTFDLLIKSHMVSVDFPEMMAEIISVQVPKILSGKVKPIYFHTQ

SMILES: CC(Cc1ccc(OCC(=O)O)cc1)NCC(O)c1csc(C(F)(F)F)n1 (stereo unspecified)
- outcome [1]: inactive
- outcome [2]: inactive
- outcome [3]: inactive

SMILES: CCOP(=S)(Oc1ccc([N+](=O)[O-])cc1)c1ccccc1 (stereo unspecified)
- AC50 [1]: 50 µM (active)
- AC50 [2]: 14.9 µM (active)

SMILES: O=C(O)CF
- outcome [1]: inactive
- outcome [2]: inactive
- outcome [3]: inactive

SMILES: OCC1CO1 (stereo unspecified)
- outcome [1]: inactive
- outcome [2]: inactive

SMILES: O=[N+]([O-])c1ccc(Cl)c(Cl)c1
- outcome [1]: inactive
- outcome [2]: inactive

SMILES: Nc1cc2c3c(c1)C(c1ccccc1)=N[C@@H](NC(=O)c1cccnc1)C(=O)N3CC2
- outcome [1]: inactive
- outcome [2]: inactive
- outcome [3]: inactive

SMILES: Nc1ccc2ccccc2c1
- outcome [2]: inactive
- outcome [4]: inactive

SMILES: COC(=O)C(F)(F)C(F)(F)OC(F)(C(F)(F)F)C(F)(F)OC(F)=C(F)F (stereo unspecified)
- outcome [3]: inactive

SMILES: Cc1ccc(N)cc1N
- outcome [2]: inactive
- AC50 [4]: 36.1 µM (active)

SMILES: COCCOCCO
- outcome [2]: inactive
- outcome [3]: inactive

SMILES: c1ccc2c(c1)Nc1ccccc1S2
- outcome [1]: inactive
- AC50 [2]: 21.7 µM (active)
- outcome [3]: inactive
- outcome [4]: inactive

SMILES: O=C(CBr)OCc1ccccc1
- outcome [1]: inactive
- outcome [3]: inactive

SMILES: c1nc[nH]n1
- outcome [2]: inactive

SMILES: CC(Cl)(Cl)C(=O)O
- outcome [2]: inactive

SMILES: CCCCC(CC)COP(=O)(Oc1ccccc1)Oc1ccccc1 (stereo unspecified)
- outcome [1]: inactive
- AC50 [2]: 16.6 µM (active)
- AC50 [3]: 85.5 µM (active)
- outcome [4]: inactive
- AC50 (AR (gene 367) [5]): 16.6 µM (active)

SMILES: COC(N)=O
- outcome [2]: inactive
- outcome [3]: inactive

SMILES: O=C(O)C1C(C(=O)O)C2(Cl)C(Cl)=C(Cl)C1(Cl)C2(Cl)Cl (stereo unspecified)
- outcome [1]: inactive
- outcome [2]: inactive
- outcome [4]: inactive

SMILES: FC(F)(F)c1ccc(Cl)cc1
- outcome [2]: inactive

SMILES: [N-]=[N+]=[N-]
- outcome [1]: inactive
- AC50 [2]: 50 µM (active)
- AC50 (AR (gene 367) [5]): 50 µM (active)

SMILES: CC(C)(C)N(NC(=O)c1ccc(Cl)cc1)C(=O)c1ccccc1
- outcome [1]: inactive
- outcome [2]: inactive
- outcome (AR (gene 367) [5]): inactive

SMILES: COP(=O)(O)OC
- outcome [3]: inactive

SMILES: CCNc1nc(Cl)nc(NC(C)(C)C)n1
- outcome [1]: inactive
- outcome [2]: inactive
- outcome (AR (gene 367) [6]): inactive
- outcome (AR (gene 367) [5]): inactive

SMILES: O=S1(=O)OCC2C(CO1)C1(Cl)C(Cl)=C(Cl)C2(Cl)C1(Cl)Cl (stereo unspecified)
- outcome [2]: inactive
- AC50 [3]: 83 µM (active)

SMILES: CCCCN(CC)C(=O)SCCC
- outcome [1]: inactive
- outcome [2]: inactive
- outcome (AR (gene 367) [6]): inactive
- outcome (AR (gene 367) [5]): inactive

SMILES: C=CC(=O)OCC(CC)(COC(=O)C=C)COC(=O)C=C
- AC50 [3]: 10.1 µM (active)

SMILES: CCCCC(CC)COC(=O)c1c(Br)c(Br)c(Br)c(Br)c1C(=O)OCC(CC)CCCC (stereo unspecified)
- outcome [2]: inactive

SMILES: CC1(C)CN=C(NN=C(/C=C/c2ccc(C(F)(F)F)cc2)/C=C/c2ccc(C(F)(F)F)cc2)NC1
- AC50 [1]: 12.6 µM (active)
- AC50 [2]: 11.1 µM (active)
- AC50 [3]: 2.02 µM (active)
- AC50 (AR (gene 367) [5]): 12.3 µM (active)

SMILES: CO/N=C(/C(=O)OC)c1ccccc1COc1ccccc1C
- outcome [1]: inactive
- outcome [2]: inactive
- outcome (AR (gene 367) [5]): inactive

SMILES: c1cc2c3c(cccc3c1)CC2
- outcome [1]: inactive
- outcome [2]: inactive
- outcome (AR (gene 367) [6]): inactive
- outcome (AR (gene 367) [5]): inactive

SMILES: Oc1ccc(I)cc1
- AC50 [3]: 73.7 µM (active)

SMILES: ClC(Cl)=C(c1ccc(Cl)cc1)c1ccccc1Cl
- outcome [3]: inactive

SMILES: Oc1ccccc1Br
- outcome [3]: inactive

SMILES: CC(C)(C)OOC(C)(C)C
- outcome [3]: inactive

SMILES: CN(C)C(=O)Cl
- outcome [2]: inactive

SMILES: CCN(CC)c1ccccc1
- outcome [2]: inactive
- outcome (AR (gene 367) [6]): inactive
- outcome (AR (gene 367) [5]): inactive

SMILES: CCOC(=O)c1ccccc1C(=O)OCC
- outcome [2]: inactive
- outcome [3]: inactive
- outcome [4]: inactive

SMILES: CCC1(c2ccccc2)C(=O)N=C(O)NC1=O (stereo unspecified)
- outcome [1]: inactive
- outcome [2]: inactive
- outcome [4]: inactive

SMILES: CC(O)C(F)(F)C(F)(F)F (stereo unspecified)
- outcome [3]: inactive
